Screening data as filed in PubChem.
D1 potentiator: human D1 dopamine receptor positive modulation; P21728; HEK293 TREx D1 cells, calcium flux, dopamine EC20 potentiation; potentiation, % at 10 µM; 360,000 compounds, 0.036% hits; in the data active = potentiation above about 30%; also: 0% is about no effect
D1 agonist: activates the human D1 dopamine receptor; P21728; activation, % at 2 µM; AID 504660; HEK293 T-REx D1 cells, calcium flux, agonist mode; 360,000 compounds, 1% hits; also: 0% is about no effect
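Agonism was scored from calcium flux recorded over 180 s (1 read/s) after pintool compound addition, following a 10-cycle baseline. Cells were inducible force-coupled HEK293 TREx D1, plated overnight at 30 C and loaded with no-wash calcium dye.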
TRHR agonist: agonists of human TRH receptor | P34981 | TRHR cells, calcium flux fluo-8, FDSS agonist mode | activation, % at 2 µM | 360,000 compounds, 0.18% hits | AID 493084; also: 0% is about no effect
Target sequence (P34981 whole entry, looked up): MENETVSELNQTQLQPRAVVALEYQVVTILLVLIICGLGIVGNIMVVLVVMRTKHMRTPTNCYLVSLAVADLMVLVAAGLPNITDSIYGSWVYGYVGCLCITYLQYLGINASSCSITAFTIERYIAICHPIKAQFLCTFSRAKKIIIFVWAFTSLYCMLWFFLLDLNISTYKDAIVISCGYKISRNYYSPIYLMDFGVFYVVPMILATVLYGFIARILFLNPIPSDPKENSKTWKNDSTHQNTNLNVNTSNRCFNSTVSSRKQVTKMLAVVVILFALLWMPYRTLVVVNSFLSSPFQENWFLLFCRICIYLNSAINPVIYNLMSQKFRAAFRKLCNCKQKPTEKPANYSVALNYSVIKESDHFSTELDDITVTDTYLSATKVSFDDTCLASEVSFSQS
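Read-out: compound-evoked intracellular calcium rise in TRHR cells, fluo-8 dye, kinetic FDSS fluorescence at 1 s/cycle following a 10-cycle baseline. Cells cultured overnight before dye loading (30 min–1.5 h, RT).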
D1 antagonist: human D1 dopamine receptor antagonism; P21728; HEK293 TREx D1 cells, calcium flux, dopamine EC80; stronger effect = lower value; activity change, negative = inhibition, % at 10 µM; 360,000 compounds, 3.2% hits; in the data active = activity change below about -30%; also: % is scaled to controls: 0 for no effect and ±100 for the full control effect
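Tetracycline-induced HEK293 Trex D1 cells, force-coupled to calcium, dye-loaded; compounds added and read 180 s, then EC80 dopamine added and calcium flux tracked kinetically another 180 s.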
TRHR enhancer: allosteric enhancers of human TRH receptor; P34981; TRHR cells, fluo-8 calcium fluorescence, EC20 TRH enhancement; enhancement, % at 2 µM; 360,000 compounds, 0.66% hits; in the data active = enhancement above about 30%; also: 0% is about no effect
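TRHR-expressing cells loaded with fluo-8 calcium dye were read kinetically (ex 480/em 530) during compound addition, then stimulated with an EC20 of TRH (10 nM final). Enhancement of the Gq-mediated intracellular calcium response was scored.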
The depositor's hits bear a star; nt = no result shown. Sampled rows, rich in hits. Any-hit rate of the full collection: about 4.7%. Rule as the data show it, unless noted: active = activation above about 30%; inactive = the rest.

SMILES	D1 potentiator	D1 agonist	TRHR agonist	D1 antagonist	TRHR enhancer
Cc1nc(-c2coc3cc(O)c(C)cc3c2=O)cs1	-1	-2	1	-51*	-7
Cc1ccccc1OCC(=O)N/N=C/c1c(C)nn(-c2ccccc2)c1Cl	-15	0	0	-55*	3
CCc1ccccc1NC(=O)CSc1nnc(C2CC2)n1CC1CCCO1 (stereo not given)	10	1	-2	6	31*
Cc1cc(CN2CCN(CC(=O)Nc3cc(C(F)(F)F)ccc3-n3cncn3)CC2)no1	4	2	0	-2	11
Cc1ccc(CN2C(=O)C(O)(CC(=O)c3ccc(C)cc3)c3ccccc32)cc1 (stereo not given)	0	-2	-1	-2	4
CCc1ccccc1OCC(=O)Nc1cc(S(=O)(=O)N(CC)CC)ccc1N1CCOCC1	1	3	1	-12	4
Cn1c(Cn2c(=O)sc3ccccc32)nnc1SCC(=O)N1CCN(c2ccccc2)CC1	2	0	0	4	8
Nn1c(Cc2cccc3ccccc23)nnc1SCCOc1ccc(F)cc1	-4	5	0	-98*	-2
COCCN(CCOC)S(=O)(=O)c1ccc(NC(=O)c2cnccn2)cc1	-8	3	0	-4	-10
O=C1N(Cc2cccc(Cl)c2)C[C@@H]2C[C@@H](c3cccc4ncccc34)N3CCC[C@@]123	-4	3	-1	-35*	6
O=C(CN(C(=O)CNC(=O)c1ccco1)c1ccccc1F)NC1CCCCC1	-1	4	0	-13	12
O=C(c1nc[nH]c1C(=O)N1CCc2ccccc2C1)N1CCc2ccccc2C1	-2	0	0	-66*	7
CN(Cc1c(F)cccc1Cl)C(=O)c1ccc(NC(=O)CC2SC(N3CCCC3)=NC2=O)cc1 (stereo not given)	0	-1	-1	-10	17
CS(=O)(=O)N(CC(=O)Nc1ccccc1C(=O)N1CCCC1)c1cccc([N+](=O)[O-])c1	11	0	-1	8	10
COC(=O)c1ccc(Cl)cc1NC(=O)N1CC(C)Oc2ccccc21 (stereo not given)	-2	1	0	-14	-7
COc1cccc(OCCn2c(-c3ccc(Cl)cc3)nc3ccccc3c2=O)c1	-1	2	1	-2	4
CC(=O)c1ccc(OC(C)C)c(CN2CCCCC2)c1	-6	2	0	-19	-2
COc1ccc(-c2nc(CS(=O)(=O)CC(=O)NC3CCC(C)CC3)c(C)o2)cc1 (stereo not given)	-5	31*	0	-33*	5
O=C(c1cccs1)N1CCC(c2ccccc2)C1 (stereo not given)	-1	0	-2	-85*	2
Cc1cc(OCC(=O)Nc2cccc(S(=O)(=O)NC3=NCCCCC3)c2)ccc1Cl	-2	5	0	-31*	2
COc1ccc(C(=O)NNC(=O)C(NC(=O)c2cc(OC)cc(OC)c2)C(C)C)cc1 (stereo not given)	-4	1	-1	-39*	1
Cc1ccc2[nH]c(CSc3ccccc3)cc(=O)c2c1	-6	18	0	2	2
C=C(C)CSC1=C(C#N)C(c2ccsc2)CC(=O)N1 (stereo not given)	1	5	-1	-39*	-5
Nc1nnc(SCC(=O)Nc2nccs2)s1	-5	1	1	-43*	-3
Cc1ccc(C(=O)Nc2ccccc2[N+](=O)[O-])cc1S(=O)(=O)N1CCOCC1	-6	1	0	-34*	-1
SMILES	D1 potentiator	D1 agonist	TRHR agonist	D1 antagonist	TRHR enhancer
CCOc1cc(/C=C2\SC(=S)N(Nc3ccccc3)C2=O)ccc1O	-6	40*	35*	-47*	-2
O=C(CCCCCn1c(=O)[nH]c2ccccc2c1=O)N1CCN(c2cccc(C(F)(F)F)c2)CC1	-1	1	0	8	7
O=C1C2CCCCC2C(=O)N1c1ccc(S(=O)(=O)Nc2ncccn2)cc1 (stereo not given)	-11	0	1	14	-2
CCc1ccccc1OCCCCN1CCCCC1	-10	4	1	-56*	-1
OCCNc1ncnc2c1cnn2Cc1ccccc1	-3	2	0	9	2
O=C(NCCc1ccccc1)C1CCN(Cc2cc3ccccc3n2Cc2cccc(Cl)c2)CC1	-3	2	0	-12	31*
COc1ccc(N2CCN(c3csc4ccc(Cl)cc4c3=O)CC2)cc1	0	43*	1	10	4
Cc1ccc(Cl)cc1NC(=O)CSc1ccc(C(=O)O)cn1	-1	9	0	-7	-2
